Experimental findings from PubChem BioAssay (EPA / NIEHS) are described below.

The source made the active and inactive calls. Rule for the calls: active = hit-call score of the fitted dose curve at least 0.9, where 1 is the maximum; inactive = score below 0.9.

The nature of experiment [1]: ATG_CRE_CIS: Attagene CIS-FACTORIAL HepG2 Assay for human cAMP Responsive Element (CRE) binding protein 3 (AID 2282926). The following applies: HepG2 CRE cis-reporter, Attagene multiplexed mRNA; actives raise or lower the signal. In outline:
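Transfected HepG2 were treated for 24 hours, then RNA was extracted and reporter cDNA amplified with sequence-specific primers. Labelled fragments were separated by capillary electrophoresis, and the CRE signal was fitted bidirectionally with DMSO as baseline.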

Experiment [2] concerns the target CCAAT/enhancer-binding protein beta (Homo sapiens) (UniProt P17676). Nature of the experiment: ATG_C_EBP_CIS: Attagene CIS-FACTORIAL HepG2 Assay for human CCAAT/Enhancer Binding Protein (C/EBP) beta (AID 2282927). Conditions: HepG2 Attagene cis-factorial transcription factor reporter; actives raise or lower the signal. In outline: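 HepG2 transiently transfected with multiplexed reporter units under cis-regulatory promoters reporting endogenous C/EBPb activity. After 24 h exposure, reporter mRNA assayed by RT-PCR, fluorescent labelling, HpaI digestion and capillary electrophoresis; bidirectional fitting versus DMSO.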

Experiment [3] is described as follows: ATG_CMV_CIS: Attagene CIS-FACTORIAL HepG2 Assay for human CMV (Internal Marker) (AID 2282928).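 Note: endpoint acts as a background internal control marker rather than a target.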 The following applies: HepG2 CMV promoter reporter, transcription factor profiling; actives raise or lower the signal. In outline: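 Endogenous transcription factor activity read in HepG2 via transfected cis-promoter reporter units. After 24 h dosing, reporter mRNA measured by RT-PCR/capillary electrophoresis; gain or loss of signal fit relative to DMSO.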

Experiment [4] in a line: ATG_DR4_LXR_CIS: Attagene CIS-FACTORIAL HepG2 Assay for human Liver X Receptor (LXR), DR4 submotif (AID 2282929). The following applies: HepG2 Attagene DR4 cis-reporter, mRNA transcription; actives raise or lower the signal. A digest of the protocol:
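After transient transfection with multiplexed cis-promoter reporter units, HepG2 cells received test chemicals for 24 h. Reporter mRNA induction, detected by fluorescence after RT-PCR and capillary electrophoresis, was scored relative to DMSO.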

The target of experiment [5] is Aryl hydrocarbon receptor (Homo sapiens) (UniProt P35869). Nature of the experiment: ATG_Ahr_CIS: Attagene CIS-FACTORIAL HepG2 Assay for human Aryl Hydrocarbon Receptor (Ahr) (AID 2282930). Conditions: HepG2 AhR cis-factorial reporter transcription; actives raise or lower the signal. In outline: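 HepG2 cells transiently transfected with cis-element-driven multiplexed reporter units; endogenous AhR activity read as reporter mRNA 24 h after dosing, via RT-PCR, 6-FAM labelling, HpaI digestion and capillary electrophoresis. Bidirectional fit relative to DMSO.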

Experiment [6] in a line: ATG_AP_1_CIS: Attagene CIS-FACTORIAL HepG2 Assay for human Activator Protein 1 (AP-1) (AID 2282931). The following applies: HepG2 Attagene cis-factorial AP-1 reporter mRNA; actives raise or lower the signal. In outline: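 After 24 h incubation with test chemical, RNA from transfected HepG2 cells was reverse-transcribed, amplified, fluorescently labelled and digested before capillary electrophoresis. Reporters were driven by cis-regulatory promoters; activity fitted bidirectionally versus DMSO.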

Experiment [7] can be described thus: ATG_AP_2_CIS: Attagene CIS-FACTORIAL HepG2 Assay for human Activator Protein 2 (AP-2) (AID 2282932). The following applies: HepG2 AP-2 cis-reporter, Attagene transcription factor profiling; actives raise or lower the signal. In outline:
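HepG2 cells transiently transfected with cis-element reporter units and exposed for 24 h. Reporter mRNA measured by RT-PCR, FAM labelling, HpaI digestion and capillary electrophoresis. Changes in either direction fitted relative to DMSO.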

Experiment [8] in a line: ATG_BRE_CIS: Attagene CIS-FACTORIAL HepG2 Assay for human Bone Morphogenetic Protein (BMP) Response Element (BRE) (AID 2282933). Conditions: HepG2 BMP response element reporter, Attagene transcription factor profiling; actives raise or lower the signal. A digest of the protocol:
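Endogenous transcription factor activity at a BMP response element was monitored in transfected HepG2 cells 24 h after dosing. Fluorescent RT-PCR products were resolved by capillary electrophoresis, and activity was fitted in both directions versus DMSO.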

Experiment [9] has as its target Retinoic acid receptor alpha (Homo sapiens) (UniProt P10276). The experiment is described as follows: ATG_DR5_RAR_CIS: Attagene CIS-FACTORIAL HepG2 Assay for human Retinoic Acid Receptor Alpha (RARE), DR5 submotif (AID 2282934). Conditions: HepG2 Attagene cis-factorial RARE DR5 reporter, mRNA; actives raise or lower the signal. In outline:
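HepG2 cells transiently transfected with multiplexed reporter units; DR5 cis-element drives reporter through endogenous transcription factors. After 24 h dosing, reporter mRNA quantified by RT-PCR, fluorescent labeling, HpaI digestion and capillary electrophoresis; bidirectional fitting versus DMSO.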

Experiment [10] has as its target Transcription factor E2F1 (Homo sapiens) (UniProt Q01094). The experiment is described as follows: ATG_E2F_CIS: Attagene CIS-FACTORIAL HepG2 Assay for human E2F Transcription Factor 1 (AID 2282935). The following applies: HepG2 Attagene cis-reporter, E2F reporter RNA transcripts; actives raise or lower the signal. A digest of the protocol:
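Endogenous E2F1 activity read through cis-promoter reporter units transfected into HepG2. After 24 h compound treatment, reporter mRNA measured by RT-PCR, HpaI digestion and capillary electrophoresis. Bidirectional fit versus DMSO.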

Experiment [11] is described as follows: ATG_E_Box_CIS: Attagene CIS-FACTORIAL HepG2 Assay for human Enhancer Box (E-box) (AID 2282936). The following applies: HepG2 E-box cis-reporter transcription, actives raise or lower the signal. A digest of the protocol: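 HepG2 cells transiently transfected with multiplexed cis-element reporter units, dosed 24 h; reporter mRNA quantified by RT-PCR, 6-FAM labelling, HpaI digestion and capillary electrophoresis. E-box (USF1) signal fitted bidirectionally vs DMSO.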

Experiment [12] can be described thus: ATG_M_61_CIS: Attagene CIS-FACTORIAL HepG2 Assay for M61 Transcription Factor (Internal Marker) (AID 2282937). Conditions: HepG2 Attagene CIS-FACTORIAL M61 internal marker reporter; actives raise or lower the signal. A digest of the protocol: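 Using transiently transfected HepG2 liver cells, reporter transcript levels were assessed 24 h post-dosing by RT-PCR and capillary electrophoresis. Changes in either direction were fitted relative to DMSO controls.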

A short description of experiment [13]: ATG_EGR_CIS: Attagene CIS-FACTORIAL HepG2 Assay for human Early Growth Response 1 (EGR1) (AID 2282938). The following applies: HepG2 Attagene CIS-FACTORIAL EGR reporter mRNA; actives raise or lower the signal. In outline:
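Fluorescent capillary-electrophoresis signal of reporter cDNA fragments serves as read-out. HepG2 cells bear transiently transfected cis-promoter reporter units and are exposed 24 h; gain- or loss-of-signal is fitted against DMSO.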

The nature of experiment [14]: ATG_M_19_CIS: Attagene CIS-FACTORIAL HepG2 Assay for M19 Transcription Factor (Internal Marker) (AID 2282939). The following applies: HepG2 Attagene CIS-FACTORIAL M19 internal marker reporter; actives raise or lower the signal. In outline: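 Background-control endpoint from a multiplexed HepG2 reporter panel. Cells carrying cis-regulated reporter constructs are treated 24 h, then reporter transcripts are amplified, fluorescently labelled and sized by capillary electrophoresis. DMSO defines baseline.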

Experiment [15] in a line: ATG_Ets_CIS: Attagene CIS-FACTORIAL HepG2 Assay for human Erythroblast Transformation Specific (ETS) (AID 2282941). Conditions: HepG2 ETS cis-reporter transcription, actives raise or lower the signal. In outline: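 Steps: transfect HepG2 with multiple reporter units; treat compound 24 h; isolate RNA, DNase-treat, reverse-transcribe; PCR-amplify, label with 6-FAM, digest with HpaI; separate by capillary electrophoresis. Activity fitted both directions versus DMSO.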

Experiment [16] has as its target Hepatocyte nuclear factor 3-beta (Homo sapiens) (UniProt Q9Y261). Nature of the experiment: ATG_FoxA2_CIS: Attagene CIS-FACTORIAL HepG2 Assay for human Forkhead box A2 (FOXA2) (AID 2282942). Conditions: HepG2 cis-reporter transcription factor activity, 24 h; actives raise or lower the signal. In outline: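 Fluorescence signal of reporter cDNA fragments, separated by capillary electrophoresis, reflects endogenous transcription factor activity in transfected HepG2 after 24 h. Both increases and decreases fitted against DMSO.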

A short description of experiment [17]: ATG_FoxO_CIS: Attagene CIS-FACTORIAL HepG2 Assay for human Forkhead box O (FoxO) (AID 2282943). The following applies: HepG2 Attagene cis-reporter, FoxO element, mRNA; actives raise or lower the signal. A digest of the protocol:
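HepG2 cells transiently transfected with cis-element-driven reporter units report endogenous FoxO activity. After 24 h chemical exposure, reporter mRNA quantified by RT-PCR, fluorescent labeling, HpaI digestion and capillary electrophoresis; bidirectional fit versus DMSO.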

Experiment [18] in a line: ATG_GATA_CIS: Attagene CIS-FACTORIAL HepG2 Assay for human GATA Binding Protein (AID 2282944). Conditions: HepG2 GATA cis-element reporter, Attagene multiplex mRNA; actives raise or lower the signal. A digest of the protocol: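 Endogenous transcription factor activity was captured through cis-promoter-driven reporters in transfected HepG2 cells. After 24 h exposure, reporter transcripts were quantified by RT-PCR with fluorescent capillary electrophoresis, and responses fitted both directions against DMSO.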

A short description of experiment [19]: ATG_GLI_CIS: Attagene CIS-FACTORIAL HepG2 Assay for human Zinc Finger Protein GLI1 (AID 2282945). The following applies: HepG2, Attagene cis-factorial reporter mRNA, GLI element; actives raise or lower the signal. A digest of the protocol:
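Transiently transfected HepG2 cells report endogenous transcription factor activity via cis-element-driven reporter units. After 24 h compound exposure, reporter mRNA was measured by RT-PCR with capillary electrophoresis; bidirectional fitting against DMSO baseline.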

Aryl hydrocarbon receptor (Homo sapiens), sequence (P35869 whole entry, looked up): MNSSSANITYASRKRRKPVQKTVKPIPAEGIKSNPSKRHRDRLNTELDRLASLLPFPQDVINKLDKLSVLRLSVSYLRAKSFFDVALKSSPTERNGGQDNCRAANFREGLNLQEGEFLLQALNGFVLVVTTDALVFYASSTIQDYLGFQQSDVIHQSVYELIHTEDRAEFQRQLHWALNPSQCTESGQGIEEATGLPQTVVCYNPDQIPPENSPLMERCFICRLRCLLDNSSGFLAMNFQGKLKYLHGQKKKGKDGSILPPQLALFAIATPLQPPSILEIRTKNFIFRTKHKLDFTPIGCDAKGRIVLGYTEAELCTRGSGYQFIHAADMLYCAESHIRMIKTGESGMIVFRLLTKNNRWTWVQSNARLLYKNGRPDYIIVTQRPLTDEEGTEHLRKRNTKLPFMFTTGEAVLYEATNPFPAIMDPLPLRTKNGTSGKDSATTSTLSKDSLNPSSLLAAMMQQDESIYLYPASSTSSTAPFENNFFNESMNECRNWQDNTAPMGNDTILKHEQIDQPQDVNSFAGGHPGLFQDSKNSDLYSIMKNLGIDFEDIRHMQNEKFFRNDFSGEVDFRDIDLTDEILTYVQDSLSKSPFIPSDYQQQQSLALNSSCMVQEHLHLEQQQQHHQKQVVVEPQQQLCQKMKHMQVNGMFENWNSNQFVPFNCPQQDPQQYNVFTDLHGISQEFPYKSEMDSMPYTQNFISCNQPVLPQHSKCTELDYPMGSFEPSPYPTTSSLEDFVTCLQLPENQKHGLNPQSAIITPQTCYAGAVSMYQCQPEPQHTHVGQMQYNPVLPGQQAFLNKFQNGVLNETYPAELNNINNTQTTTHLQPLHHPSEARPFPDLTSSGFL
CCAAT/enhancer-binding protein beta (Homo sapiens), sequence (P17676 whole entry, looked up): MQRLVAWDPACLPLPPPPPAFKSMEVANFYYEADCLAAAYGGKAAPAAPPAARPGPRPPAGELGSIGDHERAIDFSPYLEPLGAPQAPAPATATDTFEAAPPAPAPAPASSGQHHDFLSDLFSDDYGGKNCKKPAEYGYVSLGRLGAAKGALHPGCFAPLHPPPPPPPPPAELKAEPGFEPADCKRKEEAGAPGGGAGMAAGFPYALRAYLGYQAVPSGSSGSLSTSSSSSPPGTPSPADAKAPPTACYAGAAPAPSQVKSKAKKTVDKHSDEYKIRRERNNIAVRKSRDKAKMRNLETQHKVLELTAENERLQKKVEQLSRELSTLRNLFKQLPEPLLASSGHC
Hepatocyte nuclear factor 3-beta (Homo sapiens), sequence (Q9Y261 whole entry, looked up, the tested form may be a part): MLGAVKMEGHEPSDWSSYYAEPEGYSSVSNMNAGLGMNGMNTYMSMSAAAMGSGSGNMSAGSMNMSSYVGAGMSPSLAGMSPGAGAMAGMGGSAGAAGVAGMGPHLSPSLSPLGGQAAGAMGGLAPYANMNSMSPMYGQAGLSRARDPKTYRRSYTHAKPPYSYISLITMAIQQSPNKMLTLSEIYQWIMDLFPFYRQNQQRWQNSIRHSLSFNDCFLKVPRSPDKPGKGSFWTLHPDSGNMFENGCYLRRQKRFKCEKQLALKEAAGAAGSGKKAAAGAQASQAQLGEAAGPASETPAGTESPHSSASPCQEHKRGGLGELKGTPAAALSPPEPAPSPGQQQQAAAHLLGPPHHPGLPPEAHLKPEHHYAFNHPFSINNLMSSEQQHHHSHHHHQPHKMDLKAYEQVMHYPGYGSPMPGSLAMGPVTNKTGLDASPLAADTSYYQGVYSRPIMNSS
Transcription factor E2F1 (Homo sapiens), sequence (Q01094 whole entry, looked up): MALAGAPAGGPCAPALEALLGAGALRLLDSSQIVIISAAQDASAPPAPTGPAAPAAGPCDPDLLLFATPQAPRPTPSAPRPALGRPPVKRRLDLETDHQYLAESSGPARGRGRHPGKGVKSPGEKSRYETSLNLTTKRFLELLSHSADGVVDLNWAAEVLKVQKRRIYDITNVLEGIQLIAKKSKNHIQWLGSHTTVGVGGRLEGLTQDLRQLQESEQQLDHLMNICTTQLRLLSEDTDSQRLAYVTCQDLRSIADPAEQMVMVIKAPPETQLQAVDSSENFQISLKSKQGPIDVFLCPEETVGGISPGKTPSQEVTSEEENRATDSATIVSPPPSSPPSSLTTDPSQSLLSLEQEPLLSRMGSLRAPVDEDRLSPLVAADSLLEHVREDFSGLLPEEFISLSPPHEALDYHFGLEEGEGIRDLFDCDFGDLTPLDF
Retinoic acid receptor alpha (Homo sapiens), sequence (P10276 whole entry, looked up): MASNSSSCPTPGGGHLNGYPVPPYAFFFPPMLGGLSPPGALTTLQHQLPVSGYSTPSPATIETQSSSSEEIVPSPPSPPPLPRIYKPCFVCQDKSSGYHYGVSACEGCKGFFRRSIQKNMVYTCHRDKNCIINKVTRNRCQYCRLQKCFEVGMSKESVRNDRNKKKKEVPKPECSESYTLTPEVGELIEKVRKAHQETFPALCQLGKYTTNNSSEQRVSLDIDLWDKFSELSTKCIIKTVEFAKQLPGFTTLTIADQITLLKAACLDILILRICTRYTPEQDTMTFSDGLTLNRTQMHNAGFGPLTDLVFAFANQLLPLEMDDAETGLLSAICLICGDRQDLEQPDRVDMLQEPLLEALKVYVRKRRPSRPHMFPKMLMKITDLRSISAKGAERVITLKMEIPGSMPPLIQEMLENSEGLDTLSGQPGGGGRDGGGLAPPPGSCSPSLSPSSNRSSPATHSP

A word on the AC50: it is the concentration at which the activity in the assay is half-maximal. In the case of `COc1ccccc1N=Nc1c(S(=O)(=O)O)cc2cc(S(=O)(=O)O)cc(NC(C)=O)c2c1O`, the result in experiment [1], in experiment [2], in [3], in experiment [4], in experiment [6] and in experiment [7] was inactive. In addition, the compound was classed as inactive in experiment [8], in experiment [9], in experiment [10], in experiment [11], in experiment [12] and in [13]. In addition, the result in [14], in [15], in experiment [16], in experiment [17], in [18] and in experiment [19] was inactive. Further, the AC50 in [5] is 16.4 µM (active).

As to `C1=CC2C3C=CC(C3)C2C1` (stereo not drawn), the result in experiment [1], in [2], in [3], in experiment [4], in experiment [6] and in experiment [7] was inactive. The outcome in experiment [8], in experiment [9], in experiment [10], in experiment [11], in [12] and in experiment [13] was inactive. Further, the outcome in experiment [14], in experiment [15], in [16], in experiment [17], in [18] and in experiment [19] was inactive. The AC50 in experiment [5] is 98.5 µM (active).

For `CC1CCC(C(C)C)C(O)C1` (stereo not drawn), the outcome in experiment [1], in [2], in experiment [3], in [4], in experiment [5] and in experiment [6] was inactive. Also, the compound was classed as inactive in experiment [7], in experiment [8], in experiment [9], in experiment [10], in experiment [11] and in experiment [12]. In addition, the compound was classed as inactive in experiment [13], in experiment [14], in experiment [15], in [16], in experiment [17] and in experiment [18]. Further, the call in experiment [19] was inactive.

As for `O=c1[nH]c(=O)c2cn[nH]c2[nH]1`, the call in experiment [1], in experiment [2], in [3], in experiment [4], in experiment [5] and in [6] was inactive. The compound was called inactive in experiment [7], in [8], in experiment [9], in experiment [10], in experiment [11] and in experiment [12]. Also, the result in experiment [13], in experiment [14], in experiment [15], in experiment [16], in [17] and in experiment [18] was inactive. Moreover, the call in experiment [19] was inactive.

For the compound `CSc1c(Cl)c(Cl)c(Cl)c(Cl)c1Cl`, the concentration at half-maximal activity (AC50) in experiment [1] was 169 µM (active); in experiment [3], 26.3 µM (active); in [4], 32 µM (active); in experiment [11], 26 µM (active); in experiment [19], 185 µM (active). Moreover, the outcome in [2], in experiment [5], in [6], in experiment [7], in [8] and in experiment [9] was inactive. Also, the outcome in experiment [10], in experiment [12], in experiment [13], in [14], in experiment [15] and in experiment [16] was inactive. In addition, the outcome in [17] and in experiment [18] was inactive.

For the compound `CCCCCCCCN1CCCC1=O`, the AC50 in experiment [1] was 151 µM (active). The outcome in experiment [2], in [3], in [4], in experiment [5], in experiment [6] and in [7] was inactive. The outcome in experiment [8], in experiment [9], in [10], in experiment [11], in experiment [12] and in experiment [13] was inactive. Besides, the call in experiment [14], in experiment [15], in experiment [16], in experiment [17], in experiment [18] and in experiment [19] was inactive.

With `FC(F)(F)COCC(F)(F)F`, the result in experiment [1], in experiment [2], in [3], in [4], in experiment [5] and in experiment [6] was inactive. Moreover, the outcome in experiment [7], in experiment [8], in experiment [9], in experiment [10], in [11] and in [12] was inactive. For the same compound, the compound was called inactive in [13], in experiment [14], in experiment [15], in [16], in experiment [17] and in experiment [18]. For the same compound, the compound was classed as inactive in experiment [19].
